The whole screen tested about 65,000 compounds, of which about 2,100 (3.2%) showed an effect of 50% or more. The median lay at about -52%. What follows is part of a selection rich in strong results, with near analogues and random picks from the rest.
What follows are molecules tested on Plasmodium falciparum (assay: Screen against P. falciparum Asexual Blood Stage (ABS), at 5uM). Conditions: tested at 5 uM.
Format: functional, Dd2

Row | Compound | INHIBITION [%]
1 | O=C(CN1CCOCC1)N(c1ccccc1)c1ccccc1 | -110
2 | CC(C)CCN1CCCC12Cc1ccccc1CNC2=O (centres undefined) | 51.7
3 | CCNC(=O)[C@@H]1C[C@@H](N)CN1Cc1ccc2cccc(Cl)c2n1 | 31.4
4 | COCCO[C@H]1CCN(Cc2ccsc2)[C@H]1Cc1cccnc1 | 14.6
5 | Cc1cnc(C(=O)NC(CN2CCCC2=O)c2ccccc2)cn1 (centres undefined) | 69.6
6 | CS(=O)(=O)NCc1nnc2n1CCN(Cc1ccncc1)C2 | -3.62
7 | Cc1cccn2c(CC(=O)N3CCC(CCn4cccn4)CC3)cnc12 | -1.65
8 | O=S(=O)(c1cccnc1)N1CCN(Cc2nc(-c3cccs3)cs2)CC1 | -29
9 | COc1c(CNC2CCc3c(Cl)cccc32)c(C)nn1C (centres undefined) | 62.6
10 | O=C(NCCNc1ccc(Br)cn1)c1ccc(O)cc1 | -20.5
11 | C[C@@H]1CN(c2nc3c(cc2C(N)=O)CCC3)CC[C@@]1(O)C1CCC1 | -80.6
12 | O=C1CC2(CCNCC2)C(=O)N1Cc1ccc(F)cc1 | -53.4
13 | N#Cc1cccnc1OC1CCN(S(=O)(=O)c2ccc(Br)cc2)CC1 | -92.6
14 | Cc1cc(-n2cccn2)ccc1CN1C[C@@H](CN(C)C)[C@@H](CO)C1 | 51.7
15 | CC(C)n1c(=O)c2sccc2n(CC(=O)Nc2ccccc2)c1=O | -27.6
16 | FC(F)(F)C1CCCn2c(CNCc3ccco3)nnc21 (centres undefined) | -67
17 | CC(C)CN1CC[C@@H]2[C@@H]1CCN2S(=O)(=O)c1cccs1 | 17.9
18 | O=C(COc1coc(CN2CCOCC2)cc1=O)Nc1ccc(Cl)cc1 | -117
19 | CCc1nc2ccccc2c(=O)n1CC1(O)CCN(S(C)(=O)=O)CC1 | -59.6
20 | O=C(CCN1CCCC(CC2CC2)(C(=O)O)C1)NC1CCCC1 (centres undefined) | -79.9
21 | Cc1cc(CN2C[C@@H](C)[C@@]3(CCN(CC(=O)N(C)C)C3=O)C2)oc1C | -100
22 | Cn1ccnc1C(NCc1ccccc1)c1ccc(F)cc1 (centres undefined) | -60.5

Row | Compound | INHIBITION [%]
23 | CCc1ccc(CN2CCC3(CC2)C(=O)N(C)CCN3CC2CC2)cc1 | 68.9
24 | c1cnc(N2CCC3(CCN(CC4CCCC4)CC3)C2)nc1 | 43.8
25 | Cn1nc(C(=O)NCc2cccnc2)c2c1CCS(=O)(=O)C2 | -148
26 | c1cc(-c2ccc3c(c2)CCC32CCN(c3nncs3)CC2)co1 | 3.66
27 | Cc1c(CN2CC[C@@H](N3CCC(O)CC3)[C@H](O)C2)[nH]c2ccc(Cl)cc12 | 54.6
28 | CC1CN(Cc2ccccc2Cn2cccn2)CCN1C (centres undefined) | 48.4
29 | CCNC(=O)C1CCN(Cc2ccc(C(=O)Nc3nnc(C)s3)cc2)C1 (centres undefined) | -162.2
30 | O=C(Cc1ccccn1)N1CCc2c(O)nc(-c3cnccn3)nc2C1 | -157
31 | Cc1cnc(CN(Cc2ccc(C#N)cc2F)C2CCN(C)C2)o1 (centres undefined) | 12.5
32 | COc1ccc(OC)c(CNCCc2cc(F)cc3c2OCOC3)c1 | 66.3
33 | CN(C)C(=O)CN1CCCC(c2cncc(-c3cccc(Cl)c3)n2)C1 (centres undefined) | 49.6
34 | Cc1ccc(N2CCN(C(=O)CN3C[C@H]4CC[C@@H]3C4)CC2=O)cc1 | -73.1
35 | CCn1cc(NC(=O)C2CCN(Cc3nc(C(C)C)no3)CC2)cn1 | -86
36 | CCN(CC)C(CNCc1ccc(O)cc1)c1ccco1 (centres undefined) | 40.1
37 | COCC1Cn2nnc(-c3cnn(C)c3)c2CN1Cc1ccoc1 (centres undefined) | 28.8
38 | CN(Cc1cccnc1)C1COC2(CCN(Cc3nccs3)CC2)C1 (centres undefined) | -52.5
39 | COCC(=O)N1C[C@H]2CNC[C@@]2(C(=O)NCc2cc(C)n[nH]2)C1 | 4.75
40 | COc1cccc(N2CCN(Cc3nccn3C(C)C)CC2=O)c1 | -72.4
41 | CC(C)(C)OC(=O)NC1CCCN(Cc2cccc(O)c2)C1 (centres undefined) | 51.7
42 | CN(Cc1ccco1)[C@@H]1CN(Cc2nccn2C)[C@@H]2CCCO[C@H]12 | -23.8
43 | COc1ccc(C2CCCCCN2S(C)(=O)=O)cc1 (centres undefined) | -92.8
44 | CC(C)(O)CCc1cccc(C(=O)NCc2cnn3cccnc23)c1 | -126

Row | Compound | INHIBITION [%]
45 | CN(CCc1ccccc1)c1cnn(C)c(=O)c1Br | -12.3
46 | O=C(c1ccoc1)N1CC[C@@H]2O[C@@H](COCc3ccccn3)CC[C@@H]21 | -109
47 | O=C(NCC1(O)CCOCC1)c1ccc(F)cc1 | -171
48 | O=C(NCc1ccccn1)[C@@]12CCO[C@@H]1CCN(Cc1ccccn1)C2 | -75.4
49 | OCC1(O)CCCN(Cc2ccccc2OCCc2ccccc2)CC1 (centres undefined) | 65.1
50 | CC(C)(C)n1cc(CNc2ccc(CNS(C)(=O)=O)cc2)cn1 | -25.8
51 | Cn1ncc2c(NC3CCCN(C(=O)C4CC4)C3)nc(C(C)(C)C)nc21 (centres undefined) | -74
52 | CS(=O)(=O)NC[C@]12COC[C@H]1CN(CCc1ccccc1)C2 | -29.9
53 | O=C(O)c1ccccc1-n1cnc(CN2CCc3ccccc32)c1 | -68.5
54 | CCOCc1nc2c(c(N(C)Cc3ccsc3)n1)CCNCC2 | 64.4
55 | CC(CN1CCOCC1)n1cncc1-c1cnn(Cc2ccccc2)c1 (centres undefined) | -46.1
56 | CN(C)c1ncc(C2Nc3cc(Cl)ccc3C3=NCCCN32)cn1 (centres undefined) | -9.81
57 | CN(Cc1cccc(OCCO)c1)Cc1cccc2ncccc12 | -10.8
58 | COc1ccc(CNC(C)c2cccc(Br)c2)c(OC)c1OC (centres undefined) | 67.1
59 | c1ccc(CN2CCCn3nnc(Cn4cccc4)c3C2)nc1 | -33.7
60 | CCCNC(=O)c1cccc(CNCc2csc(C(C)C)n2)c1 | -48.2
61 | c1cncc(OCc2n[nH]c3c2CN(Cc2cccs2)C3)c1 | -109
62 | CCS(=O)(=O)N[C@H]1CN(Cc2noc(COC)n2)C[C@@H]1C1CC1 | -96.2
63 | Cn1ncc2c(NCCC34CCCN3CCC4)nc(C3CCCC3)nc21 | 63.3
64 | CN(C)C(=O)c1cccc(CN2CCN(CCO)CC2)c1 | 61
65 | CC(C)NC(=O)C1CN(Cc2ccc(F)cc2)CC12CCOCC2 (centres undefined) | -23.5
66 | CCN1CCN(S(=O)(=O)c2cc(C)c(Cl)cc2Cl)CC1 | 64.3

Row | Compound | INHIBITION [%]
67 | CN1CCO[C@@H]2CN(S(=O)(=O)c3ccccc3F)CC[C@@H]2C1 | 50.3
68 | CC(Cn1cccn1)NCc1nc(-c2cccnc2)no1 (centres undefined) | -56
69 | COCc1nn(CC2CC2)c2c1CN(Cc1cccs1)CC2 | 50
70 | O=C(Nc1nccs1)NC1CCN(Cc2ccccc2)CC1 | 28.3
71 | Cc1ccccc1C(C(=O)NCCSC(F)(F)F)N(C)C (centres undefined) | 46.1
72 | COc1ccc2c(c1)sc(=NC(=O)CSCC(=O)Nc1nccs1)n2C | -52.2
73 | Cn1ccc2c(cnc3nc(-c4ccncc4)nn32)c1=O | -169
74 | CN(C)C(=O)NCc1ncn2c1CN(Cc1cccs1)CCC2 | -61.4
75 | NC(=O)C(NC1CCN(CC2CCCCC2)CC1)c1ccccc1 (centres undefined) | -75
76 | CC(C)c1nnc(CN2CCc3ccc(S(N)(=O)=O)cc32)o1 | -105
77 | COc1ccc(CN2C[C@@H]3CN(Cc4ccncc4)C[C@@H]3C2=O)cc1 | -48
78 | COc1cccc(CC2CCCN2Cc2nccn2C)c1 (centres undefined) | 52
79 | Cc1nc(CN2CC[C@@H]3[C@@H](CCC(=O)N3CCc3c[nH]cn3)C2)co1 | -58.8
80 | CC(C(=O)N1CCc2sccc2C1)N1CCCN(C2CC2)CC1 (centres undefined) | 22.7
81 | COC(=O)CCC(=O)NCc1cccnc1N1CCc2ccccc2C1 | 58.5
82 | Cc1ccc(C(C)N(C)Cc2nc3c(cnn3C)c(=O)[nH]2)cc1 (centres undefined) | -137
83 | Nc1ccc(-c2cc(O)cc(CCC3CCCCN3)c2)cn1 (centres undefined) | -92.8
84 | COc1ccc(-n2ncc3c2NC(=O)CSC3CC(C)C)cc1 (centres undefined) | -124
85 | CN(Cc1cccnc1)C1CC2(CCN(Cc3ccccn3)CC2)C1 | 10.3
86 | O=C(NCCCNc1ccc(C(F)(F)F)cn1)c1ccc(F)cc1Br | -29.4
87 | CNCC(=O)N1CCC(c2ccnc(Nc3ccc(C)cn3)n2)C1 (centres undefined) | -163
88 | CN(Cc1ccco1)C1CCC12CCN(C(=O)c1ccco1)CC2 (centres undefined) | -9.15

Row | Compound | INHIBITION [%]
89 | Cc1cc(CN2C[C@@H]3CC[C@H]2CN(C2Cc4ccccc4C2)C3)on1 | 62.7
90 | Cc1cnc(C(=O)N(CCN(C)C)Cc2ccc(Cl)cc2)cn1 | -35.7
91 | O=S(=O)(c1ccccc1)N1CCC2(CCCN2Cc2cccc(Cl)c2)C1 (centres undefined) | 18.8
92 | Cc1ccc(CN2CCC3(CC2)CN(c2ccccc2)C(=O)CO3)o1 | -69
93 | Cc1nc(C)n(CC2CCCN(CC(=O)Nc3cccnc3)C2)n1 (centres undefined) | -133
94 | COc1cc(CNCC2CNc3ccnn3C2)ccn1 (centres undefined) | -129
95 | CCC(CN1CCCC1)n1cncc1-c1cnn(-c2ccccc2)c1 (centres undefined) | 56.2
96 | CC(O)(CN1CCC(O)CC1)c1cccc(C(F)(F)F)c1 (centres undefined) | 58
97 | COc1ccc(OC)c(CN2CCC(c3cc(O)nc(C)n3)C2)c1 (centres undefined) | -1.68
98 | O=C(O)c1cccc2c(Br)cccc12 | -180
99 | Fc1ccccc1CN1CCCC(NC2CCOCC2)C1 (centres undefined) | -11.9
100 | O=C(c1cscn1)N1CCC[C@]2(C[C@H](OCC3CC3)CO2)C1 | -132
101 | CS(=O)(=O)NCC1CCCCN1Cc1ccccc1C#N (centres undefined) | -34.1
102 | CCN(CC)CCNC(=O)c1cc(C(C)C)nc(N2CCCC2)n1 | -32.6
103 | CCCC(C)NC1CCN(c2ccc(-n3ccnc3C)cc2)CC1 (centres undefined) | 52.3
104 | Cc1cc(C)n(CC2CN(CC(=O)NCc3ccccn3)CCO2)n1 (centres undefined) | -102
105 | COc1ccc(F)c(-c2cc(C)nc(N)n2)c1 | -23.9
106 | Cc1nc(C2(O)CCCNCC2)sc1CCOc1ccccc1 (centres undefined) | -48.5
107 | Cc1ccnn1CC(=O)N(C)Cc1cnn(-c2ccccc2)c1 | -96.8
108 | COCCN(C)C(=O)Nc1ccc2c(ccn2CCOC)c1 | -178
109 | COc1ccccc1CCNC(=O)CN1CCCC1c1noc(C)n1 (centres undefined) | -3.9

Reference: ChEMBL document CHEMBL4513216, “Probing the Open Global Health Chemical Diversity Library for Multistage-Active Starting Points for Next-Generation Antimalarials” (ACS Infect Dis, 2020)
